Results filed as inconclusive are left out. The source made the active and inactive calls. Unless noted, calls follow the shape of the dose curve; as a rule, active = well fitted curve in the direction sought with a large enough effect in the repeat runs; inconclusive = weak or mixed curves; inactive = no such curve, though single readings can be large; an effect the other way counts as inactive or inconclusive.
Legend:
[1] = A CellTox Green Cytotoxicity Assay to monitor cytotoxicity in HepG2 cells - 0 hour (AID 1224882); also: nearly all actives have a fitted effect of over 35% in size; also: potency is read from the fitted curve at half-maximal effect
Procedure, shortened: (§1)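 HepG2, 600 cells/well premixed w/ CellTox Green; 5 h settle, 37 C/5% CO2; pintool cpd add (DMSO); 37 C, 40 h; fluorescence read at 0, 8, 16, 24, 32, 40 h.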

[2] = A CellTox Green Cytotoxicity Assay to monitor cytotoxicity in HepG2 cells - 32 hour (AID 1224883); also: nearly all actives have a fitted effect of over 50% in size; also: potency is read from the fitted curve at half-maximal effect
Procedure, shortened: as §1

[3] = A CellTox Green Cytotoxicity Assay to monitor cytotoxicity in HEK293 cells - 8 hour (AID 1224884); also: nearly all actives have a fitted effect of over 35% in size; also: potency is read from the fitted curve at half-maximal effect
Procedure, shortened: (§2)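 Read-out: fluorescence of a cell-impermeant cyanine dye staining DNA of dead cells, proportional to cytotoxicity. HEK293, 600 cells/well with reagent, compound (23 nL DMSO) added after 5 h; reads at 0, 8, 16, 24, 32, 40 h.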

[4] = qHTS RealTime-Glo MT Cell Viability Assay in HEK293 cells - 24 hour (AID 1224886); also: nearly all actives have a fitted effect of over 50% in size; also: potency is read from the fitted curve at half-maximal effect
Procedure, shortened: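 Tox21 10K qHTS, HEK293, 600 cells/well, RealTime-Glo reagent co-dispensed with cells; 5 h preincubation, compound by pintool, 37 C, luminescence at 0–40 h.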

[5] = qHTS RealTime-Glo MT Cell Viability Assay in HEK293 cells - 8 hour (AID 1224887); also: nearly all actives have a fitted effect of over 50% in size; also: potency is read from the fitted curve at half-maximal effect
Procedure, shortened: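 Luminescence readout at each listed time point; HEK293, 600 cells/well, RealTime-Glo MT reagent added with cells; compounds pinned (23 nL in DMSO) after 5 h at 37 C; continuous culture at 37 C.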

[6] = qHTS RealTime-Glo MT Cell Viability Assay in HepG2 cells - 0 hour (AID 1224889); also: nearly all actives have a fitted effect of over 50% in size
Procedure, shortened: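 Cells + NanoLuc/prosubstrate dispensed (600 cells/well) → 5 h at 37 C/5% CO2 → compounds in DMSO transferred → 40 h incubation at 37 C, luminescence read at 0, 8, 16, 24, 32, 40 h.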

[7] = A CellTox Green Cytotoxicity Assay to monitor cytotoxicity in HepG2 cells - 8 hour (AID 1224890); also: nearly all actives have a fitted effect of over 45% in size; also: potency is read from the fitted curve at half-maximal effect
Procedure, shortened: as §1

[8] = qHTS assay to identify small molecule antagonists of the estrogen receptor alpha (ER-alpha) signaling pathway using the BG1 cell line in the presence of 0.1 nM 17-beta-estradiol - cell viability counter screen (AID 1259241); also: nearly all actives have a fitted effect of over 40% in size; also: potency is read from the fitted curve at half-maximal effect
Procedure, shortened: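 Estradiol-stimulated (0.1 nM) VM7Luc4E2 cells exposed to compounds 22 hr; viability measured by fluorescence of cleaved CellTiter-Fluor substrate after 30 min.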

[9] = qHTS assay to identify small molecule antagonists of the androgen receptor (AR) signaling pathway using the MDA cell line in the presence of 0.5 nM R1881 - cell viability counter screen (AID 1259242); also: nearly all actives have a fitted effect of over 45% in size; also: potency is read from the fitted curve at half-maximal effect
Procedure, shortened: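 Live-cell protease fluorescence, CellTiter-Fluor, 30 min at 37C. Cells: MDA-kb2, 3,000/well, preincubated 5 hr. Compounds plus 0.5 nM R1881 final, 16 hr, 37C, 0% CO2.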

[10] = target: Estrogen receptor (Homo sapiens) (UniProt P03372); experiment: qHTS assay to identify small molecule antagonists of the estrogen receptor alpha (ER-alpha) signaling pathway using the BG1 cell line in the presence of 0.1 nM 17-beta-estradiol (AID 1259244); also: nearly all actives have a fitted effect of over 50% in size; also: potency is read from the fitted curve at half-maximal effect
Estrogen receptor (Homo sapiens), sequence (P03372 whole entry, looked up): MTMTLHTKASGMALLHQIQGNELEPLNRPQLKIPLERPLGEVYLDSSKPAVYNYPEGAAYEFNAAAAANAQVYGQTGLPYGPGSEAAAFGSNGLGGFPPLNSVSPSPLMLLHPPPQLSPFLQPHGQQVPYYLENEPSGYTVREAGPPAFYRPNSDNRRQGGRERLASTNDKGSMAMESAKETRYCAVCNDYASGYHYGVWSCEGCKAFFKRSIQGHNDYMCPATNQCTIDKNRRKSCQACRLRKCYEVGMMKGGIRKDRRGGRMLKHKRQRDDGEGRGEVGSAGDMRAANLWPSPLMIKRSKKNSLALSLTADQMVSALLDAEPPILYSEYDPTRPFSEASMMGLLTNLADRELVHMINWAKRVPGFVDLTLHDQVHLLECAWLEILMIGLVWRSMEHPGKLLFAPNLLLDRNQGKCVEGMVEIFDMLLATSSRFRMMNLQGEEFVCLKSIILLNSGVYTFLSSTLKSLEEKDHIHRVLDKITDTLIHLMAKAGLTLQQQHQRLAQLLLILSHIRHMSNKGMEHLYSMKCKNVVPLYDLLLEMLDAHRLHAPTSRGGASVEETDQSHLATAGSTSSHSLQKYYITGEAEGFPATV
Procedure, shortened: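 Luminescence after ONE-Glo (30 min, room temperature) measured ERE-luciferase activity in VM7Luc4E2 cells treated 22 h with compound and 0.1 nM final 17beta-estradiol as stimulator.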

[11] = qHTS assay to identify small molecule phospholipidosis (PLD) inducers (AID 1259344; active = well fitted curve in the direction sought with a large enough effect; an effect the other way counts as inactive or inconclusive)
Procedure, shortened: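 Phospholipid accumulation was scored by imaging: fixed, Hoechst-counterstained HepG2 cells stained with LipidTOX Red after 24 h compound exposure at 37 C. Read-outs were pit count and pit intensity per well or per cell, with amiodarone and DMSO controls.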

[12] = qHTS assay to identify small molecule HDAC inhibitors (AID 1259364);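 also: wild-type HCT-116 cells with endogenous class I/II HDAC activity; top concentration of the series differs between compounds; nearly all actives have a fitted effect of over 45% in size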
Procedure, shortened: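 HCT-116 (wild type), 1,500 cells/well, overnight; compound 2 hr 37C 5% CO2; HDAC-Glo I/II reagent 30 min RT; luminescence readout.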

[13] = qHTS assay to identify small molecule HDAC inhibitors - cell viability counter screen (AID 1259365)
Procedure, shortened: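 After overnight seeding at 1,500 cells per well, wild-type HCT-116 cultures took up compounds in DMSO for 2hr at 37 C. Viable cell content came from luminescence with CellTiter-Glo.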

[14] = qHTS assay to identify small molecule antagonists of the sonic hedgehog signaling (Shh) pathway - cell viability counter screen (AID 1259367); also: nearly all actives have a fitted effect of over 55% in size
Procedure, shortened: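 Viability was read by CellTiter-Fluor fluorescence in the same wells, reagent added 23 hr into compound treatment and incubated 1 hr at 37C. The 3T3 Gli1-Luc reporter cells (2,000/well) received conditioned medium after compound and ran 24 hr.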

[15] = qHTS assay to identify small molecule agonists of the sonic hedgehog signaling (Shh) pathway (AID 1259368; calls by dose curve;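 also: NIH/3T3-derived 3T3Gli1-Luc cells carrying a stable Gli1-driven firefly luciferase reporter; series mostly up to about 92 µM; nearly all actives have a fitted effect of over 15% in size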)
Procedure, shortened: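 Read-out: firefly luciferase luminescence from a Gli1 response element reporter stably integrated in NIH/3T3-derived 3T3Gli1-Luc cells, measured 30 min at room temperature after reagent addition. Compound exposure lasted 24 hr at 37 C, 5% CO2.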

[16] = qHTS assay to identify small molecule antagonists of the sonic hedgehog signaling (Shh) pathway (AID 1259369; calls by dose curve; also: nearly all actives have a fitted effect of over 45% in size; also: potency is read from the fitted curve at half-maximal effect)
Procedure, shortened: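 Luminescence readout: firefly Luc under Gli1 response element in 3T3Gli1-Luc cells (NIH/3T3 clone). Antagonist mode, stimulation by conditioned medium; compound exposure 24hr at 37 C, 5% CO2.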

[17] = qHTS assay to identify small molecule agonists of the sonic hedgehog signaling (Shh) pathway - cell viability counter screen (AID 1259366); also: nearly all actives have a fitted effect of over 50% in size
Procedure, shortened: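 Same-well cytotoxicity read. Gli1-Luc reporter 3T3 cells; compounds 24hr, 37C/5% CO2; CellTiter-Fluor fluorescence.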

[18] = A CellTox Green Cytotoxicity Assay to monitor cytotoxicity in HEK293 cells - 16 hour (AID 1224888); also: nearly all actives have a fitted effect of over 35% in size; also: potency is read from the fitted curve at half-maximal effect
Procedure, shortened: as §2

Measured: Potency

CSc1ccc(/C=C2/C(C)=C(CC(=O)O)c3cc(F)ccc32)cc1
not listed: [17] | [18]
inactive: all other assays above

Cc1ccc2oc(CN(Cc3ccccc3)C(=O)Nc3c(F)cc(F)cc3F)c(-c3ccc(Cl)cc3)c2c1
not listed: [9] | [11] | [16] | [18]
inactive: all other assays above

Nc1ccc2cc(S(=O)(=O)O)cc(O)c2c1N=Nc1ccccc1C(F)(F)F
active: [8] 30.6 µM
not listed: [9] | [10] | [11] | [14] | [17]
inactive: all other assays above

CCCCCCCCCCCC(=O)NCCCN(C)C
inactive: [1] | [6] | [10] | [12] | [13] | [15]
active: [2] 24.5 µM | [3] 54.9 µM | [4] 43.6 µM | [5] 49 µM | [18] 54.9 µM | [7] 54.9 µM | [16] 19.3 µM

CCCCCCC[N+](CC)(CC)CCCCc1ccc(Cl)cc1
active: [2] 23.9 µM | [8] 26.6 µM | [9] 6.68 µM | [10] 11.9 µM
not listed: [4] | [5] | [13] | [16] | [17]
inactive: all other assays above

Fc1ccc([C@@H]2CCNC[C@H]2COc2ccc3c(c2)OCO3)cc1
active: [2] 26.8 µM
not listed: [4] | [6] | [17]
inactive: all other assays above

CCCC(=O)OC[C@@H](OC(=O)CCC)[C@@H](OC(=O)CCC)[C@H](Cn1c2nc(=O)[nH]c(=O)c-2nc2cc(C)c(C)cc21)OC(=O)CCC
inactive: [6] | [9] | [11] | [12] | [15]
active: [1] 16.9 µM | [2] 19 µM | [3] 21.3 µM | [18] 21.3 µM | [7] 19 µM | [10] 26.6 µM | [16] 2.37 µM

— PubChem BioAssay (Tox21)
